This note sets out measurements from PubChem BioAssay (NCI).

About 79,000 compounds went through this panel and 15% of them were active in at least one assay; those are over-represented in the sample as a whole. A number with no mark means an inactive call. Calls of active or inactive are those of the source. No stated cut-off is given here; in the data, active means growth inhibition above about 70%; inactive means the rest.

Test [1] can be described thus: NCI Yeast Anticancer Drug Screen. Data for the rad50 strain (AID 155).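 Further: 0% = growth of vehicle-only cultures of the same strain.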 The following applies: S. cerevisiae rad50 strain growth inhibition; at 50.0 µM; hits give high values. An outline of the steps:
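Vehicle-treated cultures provide the reference for the growth inhibition reported for compound-exposed, repair-deficient yeast.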

Test [2] is described as follows: NCI Yeast Anticancer Drug Screen. Data for the mec2-1 strain (AID 157). The following applies: S. cerevisiae mec2-1 strain, at 50.0 µM, hits give high values. An outline of the steps:
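Using mec2-1 yeast: add compound, measure growth, express inhibition versus vehicle-treated cultures.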

A short description of test [3]: NCI Yeast Anticancer Drug Screen. Data for the sgs1 mgt1 strain (AID 161).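 Further: 0% = growth of cultures given vehicle only.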 The following applies: S. cerevisiae sgs1 mgt1 strain, at 50.0 µM, hits give high values. An outline of the steps:
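Yeast cells carrying a defined DNA-repair defect were exposed to test compounds. Growth inhibition was measured relative to vehicle-treated controls.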

Test [4] can be described thus: NCI Yeast Anticancer Drug Screen. Data for the cln2 rad14 strain (AID 165).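 Further: 0% = growth equal to vehicle treated cultures.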 The following applies: S. cerevisiae cln2 rad14 strain, at 50.0 µM, hits give high values. An outline of the steps:
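Yeast strain cln2 rad14, bearing defects in cell cycle control and DNA repair, serves as the test system; values reflect growth inhibition compared with vehicle.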

Test [5] can be described thus: NCI Yeast Anticancer Drug Screen. Data for the bub3 strain (AID 167). The following applies: S. cerevisiae bub3 mutant strain, at 50.0 µM, hits give high values. An outline of the steps:
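Mutant yeast screening strain plus compound; vehicle-treated cultures serve as the 0% inhibition reference.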

A short description of test [6]: NCI Yeast Anticancer Drug Screen. Data for the mlh1 rad18 strain (AID 175). The note with it: S. cerevisiae mlh1 rad18 strain growth inhibition; at 50.0 µM; hits give high values. An outline of the steps:
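Steps: expose repair-defective yeast to compound; measure growth; express inhibition against vehicle-treated controls.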

Consider `CC(=O)OC1(C(=O)O)CCCCC1`, for which the growth inhibition in test [1] is 5.8%; in test [2], 14%; in test [3], -0.05%; in test [4], -19.9%; in test [5], 5.25%; in test [6], 9.65%.
Consider `O=C(Nc1c(O)[nH][nH]c1=O)c1ccccc1`, for which the growth inhibition was 0.45% in test [1]; -0.05% in test [2]; -9.7% in test [3]; -36% in test [4]; -15.7% in test [5]; -0.1% in test [6].
Turning to `CN(C)S(=O)(=O)C1(c2ccccc2)CCCC1`, the growth inhibition in test [1] was 15.1%; in test [2], 9.85%; in test [3], 6.2%; in test [4] it was -1.5%; in test [5], -7%; in test [6], 1.9%.
For the compound `O=C(O)CNC(=O)C(Cc1ccccc1)NC(=O)CNC(=O)C(CSC(c1ccccc1)c1ccccc1)NC(=O)C(CSC(c1ccccc1)(c1ccccc1)c1ccccc1)N1C(=O)c2ccccc2C1=O` (stereo not given), the growth inhibition in test [1] is 1.5%; in test [2] it was 14.1%; in test [3], -3.7%; in test [4], -17.9%; in test [5], -7.05%; in test [6] it was 11%.
In the case of `O=C(Nc1cccc(F)c1)Sc1ccc(Cl)cc1`, the growth inhibition is 55% in test [1]; 53.9% in test [2]; 56.1% in test [3]; 34% in test [4]; 56.4% in test [5]; 41% in test [6].
As to `CCC(C(=O)O)C1=CCCCC1` (stereo not given), the growth inhibition is 15.7% in test [1]; -13.6% in test [2]; 16.2% in test [3]; 16.1% in test [4]; -14.2% in test [5]; 4.45% in test [6].
Regarding `C=C(C)c1nc(N)nc(-c2cccc(-c3nc(N)nc(C(=C)C)n3)c2)n1`, the growth inhibition in test [1] was -8.2%; in test [2], -8.35%; in test [3], 0.2%; in test [4], -67.6%; in test [5], -11%; in test [6], -0.8%.
With `Cc1ccc(C(C)C)cc1[N+](=O)[O-]`, the growth inhibition in test [1] is 9.9%; in test [2] it was -3.55%; in test [3] it was -17.7%; in test [4], -41%; in test [5], -13.6%; in test [6], -21.3%.
Regarding `Nc1cccc(=O)[nH]1`, the growth inhibition was 6.3% in test [1]; -10.2% in test [2]; -0.05% in test [3]; 3.7% in test [4]; 9.45% in test [5]; -3.85% in test [6].
Turning to `Nc1cccc(CCc2nc(N)nc(N)c2-c2ccc(Cl)cc2)c1`, the growth inhibition was 0.6% in test [1]; 21.6% in test [2]; 13.8% in test [3]; 3.2% in test [4]; 8.85% in test [5]; -14.3% in test [6].
Turning to `CC1(C)OC2C(=O)C3COC(O3)C2O1` (stereo not given), the growth inhibition in test [1] was -10.7%; in test [2] it was -0.25%; in test [3], -25.1%; in test [4] it was -36%; in test [5], 0%; in test [6] it was 5.8%.
With `COC(=O)C(=[N+]=[N-])C(=O)c1cccc([N+](=O)[O-])c1`, the growth inhibition in test [1] is 11.1%; in test [2], 15.5%; in test [3], 5.75%; in test [4], 17.2%; in test [5] it was 3.2%; in test [6], 12.2%.
On to `Cc1cc(C)c(C#[N+][O-])c(C)c1C#[N+][O-]`, for which the growth inhibition in test [1] was 5.9%; in test [2] it was 8.1%; in test [3], -5.8%; in test [4] it was 13.7%; in test [5], -1.1%; in test [6], 15.4%.
In the case of `COC(=O)/C(C#N)=C1\CCC(O)N1C` (stereo not given), the growth inhibition is 11.9% in test [1]; -10.8% in test [2]; 5.8% in test [3]; 6.2% in test [4]; 3% in test [5]; 9.6% in test [6].
As for `CCN(CCOC(=O)Nc1cccc(C(C)=O)c1)c1ccccc1`, the growth inhibition in test [1] is 91.2% (active); in test [2] it was 96.5% (active); in test [3], 97.5% (active); in test [4] it was 76.2% (active); in test [5] it was 92.1% (active); in test [6], 88.2% (active).
Regarding `CC(C)O[Si](OC(C)C)(OC(C)C)OC(C)C`, the growth inhibition is 13.2% in test [1]; -16.1% in test [2]; -8.7% in test [3]; -3.25% in test [4]; 9.9% in test [5]; 2.6% in test [6].
As for `Cn1c(=O)c2c(-c3ccccc3)onc2n(C)c1=O`, the growth inhibition in test [1] is 16.3%; in test [2] it was 12.8%; in test [3] it was 22.4%; in test [4], 33.7%; in test [5], 2.8%; in test [6] it was 44.8%.
In the case of `COC(=O)C1=C(NC(=O)Nc2ccc([N+](=O)[O-])cc2)OC(C)(C)C1c1ccc(Cl)cc1` (stereo not given), the growth inhibition in test [1] was 23.6%; in test [2] it was 9.15%; in test [3] it was 6.45%; in test [4], -6.1%; in test [5], 1.1%; in test [6], 29.6%.
As for `O=C(Nc1ccccc1Cl)OCCOc1ccccc1`, the growth inhibition is -3.7% in test [1]; 10.1% in test [2]; 11.3% in test [3]; -19.1% in test [4]; 17.2% in test [5]; 14.7% in test [6].
As to `COc1cc(CC/C(C)=N/O)ccc1OCc1ccccc1`, the growth inhibition in test [1] is -13.1%; in test [2], -21.2%; in test [3] it was 0.7%; in test [4], -39.6%; in test [5], 9.65%; in test [6], -22.8%.
